# ELG1 genotoxic – genotoxicity induction in ELG1-luciferase HEK293T cells; HEK293T ELG1-luciferase reporter, luminescence, 16 h; hit rate 1.3% among 330,000; Potency, µM (titrated, usually from 46 µM), inactives show at the highest dose activity change, positive = activation, most hits filed as activators; further: % of control where 0% means no effect; nearly all actives have a fitted effect of over 60% in size
#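 Reporter readout depends on ELG1 protein level, which increases with genetic stress. After 16 hr compound exposure at 37 °C, luciferase activity was quantified using ONE-Glo.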
# SMN2 splice enh – SMN2 splice variant enhancement; HEK293 SMN2-luciferase splicing reporter, luminescence, 30-36 h; Potency, µM (top dose mostly 46.1 µM), without a hit: at the top dose activity change, positive = activation, actives largely listed as activators; hit rate 2.8% among 210,000; AID 1458; further: % of control where 0% means no effect; nearly all actives have a fitted effect of over 55% in size
#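 HEK293 cells carry an SMN2 […]–luciferase reporter in which exon 7 inclusion puts luciferase in frame. Cells were plated 10-12 h before compound addition, then incubated 30-36 h at 37C. ONE-Glo luminescence was read; sodium butyrate at 4.5 mM final served as control.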
# NPC1 promoter act – activators of NPC1 promoter | Huh7 NPC1 promoter luciferase reporter, 24 h | Potency, µM (highest dose often 9.22 µM), without a hit: at the top dose activation, usual class: activators | hit rate 2.4% among 320,000; further: % of control where 0% means no effect; nearly all actives have a fitted effect of over 60% in size
#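 Stable NPC1-promoter luciferase Huh7 line; cpd (DMSO) 24 h, 37 °C, 5% CO2; Amplite luciferase reagent 10 min RT; luminescence readout. qHTS format.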
# KinaseGlo FLuc – counter-screen: inhibitors of Kinase-Glo firefly luciferase. Q27757. Kinase-Glo luciferase, ATP luminescence, 8 min. Potency, µM (titrated, usually from 38.3 µM), without a hit: top-dose activity change, negative = inhibition, usual class: inhibitors. hit rate 0.28% among 200,000. AID 1379; further: on the % scale 0 is the no-effect control and ±100 the full control effect; nearly all actives have a fitted effect of over 60% in size
#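 Luminescence was the read-out, taken after 8-minute incubation at ambient temperature. Luciferase turned over luciferin with 10 uM ATP in imidazole pH 7.2 buffer containing KCl, MgCl2, Tween 20 and BSA.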
# Rab9 prom act – activates the Rab9 promoter | Huh7 Rab9 promoter-luciferase reporter, luminescence, 24 h | Potency, µM (titrated, usually from 9.22 µM), without a hit: at the highest dose activation, negative = inhibition, most hits filed as activators | hit rate 2.8% among 320,000 | AID 485297; further: % of control where 0% means no effect; nearly all actives have a fitted effect of over 60% in size
#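 Luciferase signal after 10 min detection reagent at ambient indicates Rab9 promoter upregulation; stably transfected Huh7 cells were treated 24 h with compound in DMSO at 37 °C, 5% CO2.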
# FLuc modulator – counter-screen for miR-21 project: firefly luciferase inhibitors or activators; P08659; purified FLuc, Km substrates, luminescence inhibition; Potency, µM (doses to about 57.5 µM), without a hit: at the top dose activity change, negative = inhibition, usual class: inhibitors; hit rate 6.9% among 360,000;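 further: plate controls were vehicle for no effect and reference inhibitor for full effect; nearly all actives have a fitted effect of over 55% in size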
# Target sequence (P08659 whole entry, looked up): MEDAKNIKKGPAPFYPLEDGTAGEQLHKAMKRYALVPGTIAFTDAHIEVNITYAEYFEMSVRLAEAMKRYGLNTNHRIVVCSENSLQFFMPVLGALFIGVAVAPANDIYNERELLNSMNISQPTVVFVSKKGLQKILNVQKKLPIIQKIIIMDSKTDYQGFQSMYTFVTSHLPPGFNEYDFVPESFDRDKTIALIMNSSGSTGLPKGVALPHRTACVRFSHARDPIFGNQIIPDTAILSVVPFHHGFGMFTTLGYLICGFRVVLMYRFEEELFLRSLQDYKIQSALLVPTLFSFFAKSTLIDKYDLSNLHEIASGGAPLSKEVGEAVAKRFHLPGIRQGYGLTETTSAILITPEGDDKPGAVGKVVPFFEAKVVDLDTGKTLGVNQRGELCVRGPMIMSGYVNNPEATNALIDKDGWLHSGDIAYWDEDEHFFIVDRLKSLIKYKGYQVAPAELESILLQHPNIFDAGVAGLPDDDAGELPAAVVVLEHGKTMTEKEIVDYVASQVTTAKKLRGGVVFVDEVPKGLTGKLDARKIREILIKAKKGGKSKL
#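 Purified P. pyralis luciferase (10nM final) with 10uM D-luciferin and 10uM ATP (Km levels) in 50mM Tris acetate pH 7.5, 10mM Mg acetate, 0.01% Tween-20, 0.05% BSA; qHTS 6-point titration, ~60 µM downward; luminescence read.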
# Active calls of the source: *; ? = inconclusive; / = not tested or not shown; [ ] = another dose, or the depositor's remark. In the library only some 7.5% were active in any assay of this set; here they are far more common. The call rests on the fitted dose curve; in most records, active means well fitted curve in the direction sought with a large enough effect; inconclusive means small, poorly fitted or top-dose-only effect, or another doubt; inactive means no such curve, though single readings can be large; an effect the other way counts as inactive or inconclusive. Potency means the concentration at half of the fitted maximal effect.
SMILES,ELG1 genotoxic,SMN2 splice enh,NPC1 promoter act,KinaseGlo FLuc,Rab9 prom act,FLuc modulator
O=C(Nc1nccs1)c1cc(Cl)nc2ccccc12,-4.1%,/,-4.3%,/,0.6%,-3.8%
CSc1ccc(CCNC(=O)c2sc3ncccc3c2-n2cccc2)cc1,/,/,/,/,/,-3.2%
COc1ccc(C(=O)Nc2nnc(SCC(=O)NCc3ccco3)s2)cc1OC,1.8%,/,?,/,18.1%,-3.2%
COc1ccc(NC(=O)CSC2=Nc3ccccc3C3=NC(Cc4ccccc4)C(=O)N23)cc1Cl (stereo unspecified),/,/,/,/,/,0.8%
COc1ccc(/C=C2\SC(=S)N(CCC(=O)N3CCCCC3)C2=O)cc1,-5.3%,/,-7.8%,/,-4.8%,?
Cn1cc(C(=O)N2CCN(c3cccc(C(F)(F)F)c3)CC2)c2c3ccccc3n(C)c2c1=O,/,1.0%,/,/,/,2.3%
COC(=O)c1ccc(NC(=O)COc2cccc(-n3cnnn3)c2)cc1,2.4%,/,0.3%,/,-1.9%,-1.9%
Cc1ccccc1NC(=O)Cn1nc(-c2ccccc2)nc(Cc2ccccc2)c1=O,/,/,/,/,/,-2.2%
Cc1cccc(NC(=O)Cc2noc3ccccc23)c1,?,12.6µM*,?,-5.3%,?,16.9µM*
COc1ccc(Nc2cc(C)c3cc(NC(=O)COc4cccc(C)c4)ccc3n2)cc1,/,/,/,/,/,-2.1%
Cc1c(/C=C/C(=O)c2ccccc2O)cnn1C,?,15.8µM*,3.55µM*,?,2.51µM*,1.35µM*
CCCn1c(COc2ccccc2OC)nc2ccccc21,-2.0%,/,-0.9%,/,2.5%,?
Nc1ccc2nc(-c3ccc(Cl)cc3)[nH]c2c1,16.4µM*,?,?,?,?,1.9µM*
Cc1ccc(CNc2ccc3c(c2)ncn3C(C)(C)C)cc1,?,10µM*,1.78µM*,2.4%,3.98µM*,9.53µM*
CSc1nc(-c2ccccc2)nn1C(=O)c1ccc(Cl)cc1,4.3%,?,8.4%,-6.9%,12.2%,-16.6%
Nc1cccc2c1C(=O)N(C(=O)c1ccco1)C2=O,-0.1%,/,-5.7%,/,0.9%,-11.2%
CC(NC(=O)Nc1ccc2c(c1)OCO2)C1CCCO1 (stereo unspecified),12.9%,?,?,1.0%,?,16.9µM*
CCOC(=O)/C(C#N)=C\c1ccc(CC)s1,?,-8.5%,24.7%,-2.7%,-10.6%,10.7µM*
Cc1oc(-c2ccccc2)nc1C(=O)O,-0.3%,/,-0.5%,-1.9%,-1.4%,-7.5%
Clc1ccccc1-c1nc(-c2ccncc2)no1,10.3µM*,?,3.98µM*,-8.0%[7.66 µM],1.26µM*,6.75µM*
O=C(Nc1ccccc1C(=O)O)c1cccc(NC(=O)c2ccco2)c1,-1.5%,/,3.7%,/,13.0%,15.1µM*
COc1ccc(Br)cc1CNC(=O)c1cc2n(n1)CCCN(Cc1ccc(C)cc1)C2=O,/,/,/,/,/,-10.9%
Nc1cc(N)cc(-c2nc3ccccc3[nH]2)c1,?,?,24.6%,-6.0%,25.4%,23.9µM*
Cc1ccc(C(=O)c2coc3c2C(=O)C(=O)c2ccccc2-3)cc1,14.1µM*,-13.7%,14.5%,-5.5%,19.6%,?
Cn1c(=O)oc2cc(S(=O)(=O)CCC(=O)NCc3ccc(Cl)cc3)ccc21,/,/,/,/,/,-1.5%
SMILES,ELG1 genotoxic,SMN2 splice enh,NPC1 promoter act,KinaseGlo FLuc,Rab9 prom act,FLuc modulator
O=C(COC(=O)c1c(F)cccc1Cl)NC1CCCCC1,?,/,?,/,?,15.1µM*
S=c1[nH]nc(-c2ccco2)n1/N=C/C(Cl)=C/c1ccccc1,?,/,3.55µM*,/,1.58µM*,?
O=C(Nc1ccc(S(=O)(=O)N2CCCCC2)cc1)c1ccc(F)cc1,-15.8%,/,-0.7%,/,-8.1%,-1.1%
C/C(=N\NC(=O)CSCc1ccccc1Cl)c1cccc(NC(=O)c2ccccc2)c1,-6.9%,-65.3%,-3.4%,7.3%,-8.6%,4.6%
CCSc1nnc(NC(=O)c2cnccn2)s1,9.4%,19.0%,8.4%,-2.6%,-0.8%,2.3%
O=C(Nc1cccc(Cl)c1)NC1CC2CCC1C2 (stereo unspecified),9.8%,/,26.2%,/,15.8%,23.9µM*
O=C(CCCOc1ccc(Cl)cc1Cl)N1CCc2ccccc2C1,1.3%,-58.3%,-2.6%,1.8%,-8.2%,-16.7%
O=C(N/N=C/c1cccnc1)c1ccccc1Br,1.9%,/,3.3%,/,-1.8%,-10.4%
CN(C)c1ccc(NC(=S)c2ccc3ccccc3n2)cc1,?,/,?,/,23.8%,16.9µM*
Cc1ccc(-c2cc(C(=O)N3CCCCCC3)no2)cc1,?,/,0.501µM*,/,0.562µM*,1.51µM*
CCOC(=O)C1CCN(C(=O)C2CCN(c3nc4ccc(OC)cc4s3)CC2)CC1,-9.6%,-45.2%,-7.8%,-1.2%,-10.6%,15.1µM*
Cc1ccc(/C=C/C(=O)NN2CCN(C)CC2)cc1,7.8%,/,8.5%,/,10.7%,-2.3%
c1ccc(-n2nnc3c(N4CCOCC4)ncnc32)cc1,?,11.6%,0.316µM*,?,0.316µM*,1.51µM*
CC(C)(C)C(=O)Nc1ccc(/C=C/C(=O)c2ccco2)cc1,18.3µM*,/,0.355µM*,/,0.447µM*,0.426µM*
Nc1c(C(=O)Nc2ccccc2Br)sc2nc(-c3cccs3)ccc12,/,-5.7%,/,/,/,/
CCCCC(=O)Nc1cccc(-c2cn3ccsc3n2)c1,4.7%,7.8%,25.8%,-4.9%,26.6%,15.1µM*
Cc1ccc(CC(=O)Nc2nc3c(s2)CCCC3)cc1,25.6%,/,9.3%,-2.0%,7.5%,?
CCOc1ccccc1CNC(=O)Cn1c(=O)c2cccn2c2ccc(F)cc21,/,/,/,/,/,10.2%
Cc1[nH]c2ccccc2c1C(=O)/C=C/c1ccccc1Cl,?,11.2µM*,3.16µM*,-2.6%,3.16µM*,8.49µM*
CCn1c(C)nc2cc(C(=O)NNC(=S)Nc3ccccc3OC)ccc21,9.6%,/,24.0%,/,?,19µM*
O=C(Nc1nc(COc2ccccc2)cs1)c1ccccc1F,8.9%,-43.1%,7.8%,-5.2%,0.7%,26.9µM*
NNc1nc(-c2ccccc2)cc(-c2ccc(Br)cc2)n1,-8.8%,/,-4.0%,/,-2.9%,?
Cc1csc(NC(=O)Cc2ccc(F)cc2)n1,?,/,?,/,3.55µM*,?
O=C(O)/C=C/c1cnc2ccccc2n1,0.6%,9.1%,1.4%,1.4%,-4.3%,3.5%
CCOc1ccc(-c2nnc(SCC(=O)N3CCNC3=O)o2)cc1,?,/,2µM*,/,2µM*,5.36µM*
Cc1ccccc1NC(=O)c1cccc(C(=O)Nc2ccccc2C)n1,-7.4%,/,-2.4%,/,-0.3%,4.4%

# Assay outcomes (PubChem)
